# Test results: PubChem BioAssay (EPA / NIEHS)
# Inconclusive results are not listed. Calls of active or inactive are those of the source. Rule for the calls: active = hit-call score of the fitted dose curve at least 0.9, where 1 is the maximum; inconclusive = response in the unintended direction; inactive = score below 0.9.
# Target: Estrogen receptor (Homo sapiens) (UniProt P03372)
# Experiment: OT_ER_ERaERa_1440: Odyssey Thera (OT) 24-hour HEK293T Protein-Complementation Assay for Estrogen Receptor-alpha/-alpha Homodimer (AID 2283349);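 note: hits raise fluorescence above DMSO for agonists and antagonists alike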
# Outline: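 Stably transfected HEK293T; ERα LBD homodimer PCA. 24 h dosing, fluorescence intensity read, gain-of-signal vs DMSO.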
# Chain of Estrogen receptor (Homo sapiens) (P03372 whole entry, looked up, the tested form may be a part): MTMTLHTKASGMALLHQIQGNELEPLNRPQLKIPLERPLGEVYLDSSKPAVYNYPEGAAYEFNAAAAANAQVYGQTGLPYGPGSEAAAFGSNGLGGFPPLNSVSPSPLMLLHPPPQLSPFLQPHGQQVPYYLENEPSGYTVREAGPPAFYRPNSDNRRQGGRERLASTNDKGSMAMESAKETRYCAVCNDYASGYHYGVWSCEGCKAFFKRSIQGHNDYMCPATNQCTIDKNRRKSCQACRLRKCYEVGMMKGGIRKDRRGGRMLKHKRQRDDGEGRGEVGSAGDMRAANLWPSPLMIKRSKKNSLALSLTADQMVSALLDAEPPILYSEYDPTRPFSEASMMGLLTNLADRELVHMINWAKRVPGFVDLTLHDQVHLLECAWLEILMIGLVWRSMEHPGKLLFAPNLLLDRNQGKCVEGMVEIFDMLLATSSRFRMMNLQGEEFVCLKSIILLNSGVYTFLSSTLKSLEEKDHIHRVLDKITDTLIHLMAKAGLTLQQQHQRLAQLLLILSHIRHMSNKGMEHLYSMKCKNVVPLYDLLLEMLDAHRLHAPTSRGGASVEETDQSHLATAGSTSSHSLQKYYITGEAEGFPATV
Structure (SMILES),outcome,AC50
O=C1CN(N=Cc2ccc([N+](=O)[O-])o2)C(=O)N1,inactive,–
O=c1[nH]cnc2c1ncn2[C@H]1CC[C@@H](CO)O1,inactive,–
O=S(=O)(O)c1ccc(N=Nc2c(O)ccc3cc(S(=O)(=O)O)ccc23)cc1,inactive,–
CCCCC(CC)C(=O)OCCOCCOCCOC(=O)C(CC)CCCC (stereo not drawn),inactive,–
CCCCCCCC1CCC(=O)O1 (stereo not drawn),inactive,–
COc1cc2c(c(OC)c1OC)-c1ccc(OC)c(=O)cc1[C@@H](NC(C)=O)CC2,inactive,–
O=C(O)c1cccc(C[C@@H]2COc3ccc(OCc4nc5cc(F)ccc5s4)cc3[C@@H]2O)c1,inactive,–
CCc1ccc(O)c(C(C)(C)C)c1,inactive,–
CC1(C)C(=O)N(Cl)C(=O)N1Cl,inactive,–
CC(=O)c1ccccc1,inactive,–
Cc1ncc([C@@H](CCCCCCc2ccc3c(n2)NCCC3)CC(=O)O)cn1,inactive,–
CCCCN1C(=O)[C@@H]([C@H](O)C2CCCCC2)NC(=O)C12CCN(Cc1ccc(Oc3ccc(C(=O)O)cc3)cc1)CC2,inactive,–
CCCCCCOC(=O)CC(CC(=O)OCCCCCC)(OC(=O)CCC)C(=O)OCCCCCC,inactive,–
C=CCc1cc(S(=O)(=O)c2ccc(O)c(CC=C)c2)ccc1O,inactive,–
Cn1cc[nH]c1=S,inactive,–
OC(Cn1cncn1)(Cn1cncn1)c1ccc(F)cc1F,inactive,–
Cc1nc(-c2ccccn2)ncc1C(=O)Nn1cc(C)c2cc(F)ccc21,inactive,–
COc1cc(C(C)C)c2c(c1)S(=O)(=O)N(COc1cc(=O)n3cccc(OCCN4CCCCC4)c3n1)C2=O,inactive,–

Structure (SMILES),outcome,AC50
CCCCCCCCCCCCCCCCOS(=O)(=O)O,inactive,–
C[C@@H](Oc1ccc(CNC(=O)c2cccnc2Oc2ccc3c(c2)OCO3)c(F)c1)C(=O)O,inactive,–
CC(C)C(=O)Nc1ccc([N+](=O)[O-])c(C(F)(F)F)c1,inactive,–
NC(=O)N1c2ccccc2C=Cc2ccccc21,inactive,–
OCc1ccccc1,inactive,–
CCn1nc(C)c2c1C(=O)NCC(c1ccc(O)cc1)=N2,inactive,–
c1ccc(C(O[C@@H]2CCCN(CCc3ccc4c(c3)OCO4)C2)c2ccccc2)cc1,–,68.3 µM (active)
C[C@]12C=CC(=O)C=C1CC[C@H]1[C@@H]3C[C@@H](O)[C@](O)(C(=O)CO)[C@@]3(C)C[C@H](O)[C@@]12F,inactive,–
OCC(CO)(CO)CO,inactive,–
CCN(CC)C(=S)SSC(=S)N(CC)CC,inactive,–
Cc1nccn1-c1ccc(Sc2cccc(C3(C(N)=O)CCOCC3)c2)cc1,inactive,–
CCCCCCCCN(C)C,inactive,–
COS(C)(=O)=O,inactive,–
c1ccc2cc3ccccc3cc2c1,inactive,–
O=C(O)c1ccc2c(c1)nc(C(=O)NC1CCN(C3CC3)CC1)n2Cc1cc(-c2ccc(Cl)s2)on1,inactive,–
OC[C@H]1O[C@@H]2O[C@H]3[C@H](O)[C@@H](O)[C@@H](O[C@H]4[C@H](O)[C@@H](O)[C@@H](O[C@H]5[C@H](O)[C@@H](O)[C@@H](O[C@H]6[C@H](O)[C@@H](O)[C@@H](O[C@H]7[C@H](O)[C@@H](O)[C@@H](O[C@H]1[C@H](O)[C@H]2O)O[C@@H]7CO)O[C@@H]6CO)O[C@@H]5CO)O[C@@H]4CO)O[C@@H]3CO,inactive,–
OC[C@H]1O[C@@](CO)(O[C@H]2O[C@H](CO)[C@@H](O)[C@H](O)[C@H]2O)[C@@H](O)[C@@H]1O,inactive,–

# Target: Estrogen receptor (Homo sapiens) (UniProt P03372)
# Experiment: OT_ER_ERaERa_0480: Odyssey Thera (OT) 8-hour HEK293T Protein-Complementation Assay for Estrogen Receptor-alpha/-alpha Homodimer (AID 2283351);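 note: rise in fluorescence from reassembled reporter fragments on ERα LBD homodimer in nucleus or whole cell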
# Outline: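 Cells were treated for 8 hours, then imaged on a laser scanning plate cytometer. Complementation of reporter fragments fused to the human ERα ligand-binding domain (residues 310-547) in HEK293T gave fluorescence, and gain of signal over vehicle was fitted.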
row,Structure (SMILES),outcome
1,O=c1[nH]cnc2c1ncn2[C@H]1CC[C@@H](CO)O1,inactive
2,O=S(=O)(O)c1ccc(N=Nc2c(O)ccc3cc(S(=O)(=O)O)ccc23)cc1,inactive
3,CCCCC(CC)C(=O)OCCOCCOCCOC(=O)C(CC)CCCC (stereo not drawn),inactive
4,O=C(O)c1cccc(C[C@@H]2COc3ccc(OCc4nc5cc(F)ccc5s4)cc3[C@@H]2O)c1,inactive
5,CC(=O)c1ccccc1,inactive
6,CCCCN1C(=O)[C@@H]([C@H](O)C2CCCCC2)NC(=O)C12CCN(Cc1ccc(Oc3ccc(C(=O)O)cc3)cc1)CC2,inactive
7,CCCCCCOC(=O)CC(CC(=O)OCCCCCC)(OC(=O)CCC)C(=O)OCCCCCC,inactive
8,OC(Cn1cncn1)(Cn1cncn1)c1ccc(F)cc1F,inactive
9,Cc1nc(-c2ccccn2)ncc1C(=O)Nn1cc(C)c2cc(F)ccc21,inactive
10,NC(=O)N1c2ccccc2C=Cc2ccccc21,inactive
11,C[C@]12C=CC(=O)C=C1CC[C@H]1[C@@H]3C[C@@H](O)[C@](O)(C(=O)CO)[C@@]3(C)C[C@H](O)[C@@]12F,inactive
12,OCC(CO)(CO)CO,inactive
13,Cc1nccn1-c1ccc(Sc2cccc(C3(C(N)=O)CCOCC3)c2)cc1,inactive
14,c1ccc2cc3ccccc3cc2c1,inactive
15,O=C(O)c1ccc2c(c1)nc(C(=O)NC1CCN(C3CC3)CC1)n2Cc1cc(-c2ccc(Cl)s2)on1,inactive

# Target: Estrogen receptor (Homo sapiens) + Estrogen receptor beta (Homo sapiens) (UniProt P03372+Q92731)
# Sequence (P03372 whole entry, looked up): as the sequence (P03372 whole entry, looked up, the tested form may be a part) above
# Sequence (Q92731 whole entry, looked up): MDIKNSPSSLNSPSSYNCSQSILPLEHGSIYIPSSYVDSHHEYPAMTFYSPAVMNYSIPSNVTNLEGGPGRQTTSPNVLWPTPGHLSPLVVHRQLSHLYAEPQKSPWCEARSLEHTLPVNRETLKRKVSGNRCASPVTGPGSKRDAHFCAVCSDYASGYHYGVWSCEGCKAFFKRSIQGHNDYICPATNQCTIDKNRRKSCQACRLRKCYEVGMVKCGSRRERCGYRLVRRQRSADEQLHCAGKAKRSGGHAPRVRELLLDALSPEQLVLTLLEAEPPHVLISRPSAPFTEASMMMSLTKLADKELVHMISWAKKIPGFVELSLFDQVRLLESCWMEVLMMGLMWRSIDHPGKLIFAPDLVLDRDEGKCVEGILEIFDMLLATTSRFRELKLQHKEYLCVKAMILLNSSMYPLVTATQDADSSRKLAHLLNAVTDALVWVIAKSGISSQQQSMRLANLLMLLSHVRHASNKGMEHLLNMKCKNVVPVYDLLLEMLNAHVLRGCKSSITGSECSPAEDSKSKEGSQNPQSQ
# Experiment: OT_ER_ERaERb_0480: Odyssey Thera (OT) 8-hour HEK293T Protein-Complementation Assay for Estrogen Receptor-alpha/-beta Heterodimer (AID 2283352)
# Outline: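 HEK293T cells expressing ER-alpha/ER-beta LBD fusions to complementary reporter fragments were dosed with compound for 8 hours. Heterodimer formation was read as increased nuclear (agonist) or nuclear plus cytoplasmic (antagonist) mean fluorescence intensity versus DMSO vehicle.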
Structure (SMILES),outcome,AC50
CCCCC(CC)C(=O)OCCOCCOCCOC(=O)C(CC)CCCC (stereo not drawn),inactive,–
CCCCCCCC1CCC(=O)O1 (stereo not drawn),inactive,–
COc1cc2c(c(OC)c1OC)-c1ccc(OC)c(=O)cc1[C@@H](NC(C)=O)CC2,inactive,–
CCc1ccc(O)c(C(C)(C)C)c1,inactive,–
Cc1ncc([C@@H](CCCCCCc2ccc3c(n2)NCCC3)CC(=O)O)cn1,inactive,–
CCCCN1C(=O)[C@@H]([C@H](O)C2CCCCC2)NC(=O)C12CCN(Cc1ccc(Oc3ccc(C(=O)O)cc3)cc1)CC2,inactive,–
CCCCCCOC(=O)CC(CC(=O)OCCCCCC)(OC(=O)CCC)C(=O)OCCCCCC,inactive,–
C=CCc1cc(S(=O)(=O)c2ccc(O)c(CC=C)c2)ccc1O,inactive,–
Cn1cc[nH]c1=S,inactive,–
Cc1nc(-c2ccccn2)ncc1C(=O)Nn1cc(C)c2cc(F)ccc21,inactive,–
CCCCCCCCCCCCCCCCOS(=O)(=O)O,inactive,–
C[C@@H](Oc1ccc(CNC(=O)c2cccnc2Oc2ccc3c(c2)OCO3)c(F)c1)C(=O)O,inactive,–
CC(C)C(=O)Nc1ccc([N+](=O)[O-])c(C(F)(F)F)c1,inactive,–
NC(=O)N1c2ccccc2C=Cc2ccccc21,inactive,–
OCc1ccccc1,inactive,–
CCn1nc(C)c2c1C(=O)NCC(c1ccc(O)cc1)=N2,inactive,–
c1ccc(C(O[C@@H]2CCCN(CCc3ccc4c(c3)OCO4)C2)c2ccccc2)cc1,–,31.5 µM (active)
OCC(CO)(CO)CO,inactive,–
CCN(CC)C(=S)SSC(=S)N(CC)CC,inactive,–
Cc1nccn1-c1ccc(Sc2cccc(C3(C(N)=O)CCOCC3)c2)cc1,inactive,–
c1ccc2cc3ccccc3cc2c1,inactive,–
O=C(O)c1ccc2c(c1)nc(C(=O)NC1CCN(C3CC3)CC1)n2Cc1cc(-c2ccc(Cl)s2)on1,inactive,–
OC[C@H]1O[C@@H]2O[C@H]3[C@H](O)[C@@H](O)[C@@H](O[C@H]4[C@H](O)[C@@H](O)[C@@H](O[C@H]5[C@H](O)[C@@H](O)[C@@H](O[C@H]6[C@H](O)[C@@H](O)[C@@H](O[C@H]7[C@H](O)[C@@H](O)[C@@H](O[C@H]1[C@H](O)[C@H]2O)O[C@@H]7CO)O[C@@H]6CO)O[C@@H]5CO)O[C@@H]4CO)O[C@@H]3CO,inactive,–
